This is a sample that favours compounds with a hit; in the whole collection about 2.4% have one here.
D2 antag = antagonizes the human D2 dopamine receptor | P14416 | hit rate 2% among 340,000 | inhibition, % at 10 µM | HEK293 TREx D2 cells, calcium flux, dopamine EC80; in the data active means inhibition above about 30%; inactive means below that, where a call was filed; further: 0% is about no effect
Target sequence (P14416 whole entry, looked up): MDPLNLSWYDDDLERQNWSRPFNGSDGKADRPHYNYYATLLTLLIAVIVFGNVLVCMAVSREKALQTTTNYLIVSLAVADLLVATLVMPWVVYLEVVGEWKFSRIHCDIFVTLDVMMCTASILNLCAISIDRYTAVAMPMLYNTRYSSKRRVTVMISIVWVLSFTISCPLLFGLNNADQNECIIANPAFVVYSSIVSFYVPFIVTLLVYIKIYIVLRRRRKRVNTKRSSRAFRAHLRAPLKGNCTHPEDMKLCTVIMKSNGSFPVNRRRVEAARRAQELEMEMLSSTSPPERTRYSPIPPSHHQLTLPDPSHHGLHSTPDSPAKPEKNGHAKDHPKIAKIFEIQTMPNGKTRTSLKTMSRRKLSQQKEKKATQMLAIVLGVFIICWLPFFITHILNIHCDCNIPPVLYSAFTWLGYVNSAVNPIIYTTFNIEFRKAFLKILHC
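Inhibition of EC80 dopamine-driven calcium flux, recorded kinetically, defines activity here; cells are a tetracycline-induced HEK293 T-REx line expressing force-coupled D2.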
D2 ag-1 = agonists of human D2 dopamine receptor (beta-arrestin); DiscoveRx PathHunter D2 beta-arrestin, luminescence, 90 min; 100% = 57 uM dopamine signal; AID 624465; hit rate 0.084% among 360,000; activation, % (concentration not given with the values); P14416; in the data active means activation above about 40%
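Agonist mode: compounds alone added to overnight-plated D2 PathHunter cells for 90 min at 37 C, with 57 uM final dopamine (EC100) defining full response. Beta-arrestin recruitment detected by chemiluminescent reagent, read after 1 h at ambient temperature.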
D2 ag-2 = agonists of human D2 dopamine receptor. P14416. activation, % at 2 µM. hit rate 0.53% among 340,000. HEK293 T-REx D2 cells, calcium flux agonist mode;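 active means activation over 3 SD above normal in the single-dose calcium agonist read, cut at about 30% in these data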; further: 0% is about no effect
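Agonism is scored from calcium flux in a force-coupled, inducible HEK293 cell line expressing D2, read kinetically for 180 s after compound addition against dopamine controls.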
D2 PAM-1 = D2 dopamine receptor (human) potentiation | P14416 | HEK293 T-REx D2, calcium flux, EC20 dopamine potentiation | potentiation, % at 10 µM | hit rate 0.34% among 340,000;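 active means potentiation over 3 SD above the plate norm, cut at about 30% in these data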; further: 0% is about no effect
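Using a no-wash calcium dye in inducible, force-coupled HEK293 Trex cells expressing D2, we tracked fluorescence each second for 180 s after compound, then for 180 s after EC20 dopamine to detect augmented signalling.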
D2 PAM-2 = positive allosteric modulators of human D2 dopamine receptor | P14416 | hit rate 0.23% among 360,000 | DiscoveRx D2 beta-arrestin cells, luminescence, 90 min; 100% = 57 uM dopamine signal | potentiation, % (concentration not given with the values); in the data active means potentiation above about 50%
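D2 cells co-treated with compound plus 50 nM dopamine (EC20) for 90 min at 37 deg C to detect potentiation. Beta-arrestin recruitment was read as enzyme-fragment luminescence after 1 h at ambient temperature. Full response was set by 57 uM dopamine.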
* marks the source's active call; other numbers are inactive results.

Results for NC(=O)c1c(NC(=O)c2c(F)cccc2F)sc2c1CCN(Cc1ccccc1)C2 ?
D2 antag: -16.7; D2 ag-1: -1.0; D2 ag-2: 28.5; D2 PAM-1: -2.1; D2 PAM-2: -7.2

What do the screens show for `COc1ccc(OC)c2sc(NC(=O)C3CC3)nc12`?
D2 antag: 64.9*; D2 ag-1: -3.9; D2 ag-2: 0.8; D2 PAM-1: -20.9; D2 PAM-2: -4.7

How did O=C(N/N=C/c1cccc(Oc2ccccc2)c1)c1cc[n+]([O-])cc1 do in these assays?
D2 antag: 13.8; D2 ag-1: -0.5; D2 ag-2: -0.6; D2 PAM-1: 3.5; D2 PAM-2: -2.9

Results for CC1CCN(CCCNC(=O)CCc2nnc3n(CCc4ccccc4)c(=O)c4ccccc4n23)CC1 ?
D2 antag: 61.1*; D2 ag-1: -2.4; D2 ag-2: 0.2; D2 PAM-1: 3.0; D2 PAM-2: -18.5

How did Cc1cc(N2CCN(C(c3ccccc3)c3ccc(Cl)cc3)CC2)n2ncnc2n1 (configuration not stated) do in these assays?
D2 antag: 30.7*; D2 ag-1: -4.3; D2 ag-2: -0.5; D2 PAM-1: 8.4; D2 PAM-2: -3.8

How did COC(=O)c1ccc(CN2CCc3ccc(NC(=O)c4ccncc4)cc3C2)cc1 do in these assays?
D2 antag: 34.6*; D2 ag-1: 3.0; D2 ag-2: 1.4; D2 PAM-1: -12.9; D2 PAM-2: -36.9

What do the screens show for `Cc1cccc(N2CCN(CC(O)COc3ccc(Cl)cc3)CC2)c1` (configuration not stated)?
D2 antag: 58.3*; D2 ag-1: -0.1; D2 ag-2: -1.1; D2 PAM-1: -19.2; D2 PAM-2: -53.5

Results for CC(C)C(=O)n1nc(-c2cccnc2)nc1NCc1ccc(F)cc1 ?
D2 antag: -1.3; D2 ag-1: 1.6; D2 ag-2: -0.4; D2 PAM-1: 45.8*; D2 PAM-2: -3.3

Results for CC1CCN(S(=O)(=O)c2ccc(S(=O)(=O)NCc3ccccc3)cc2)CC1 ?
D2 antag: 31.0*; D2 ag-1: 3.7; D2 ag-2: 0.9; D2 PAM-1: -5.3; D2 PAM-2: 13.7

Results for COc1ccc(C2=C(C)C(=O)N(Cc3ccc(C(=O)NCc4cccc(C)c4)cc3)S2(=O)=O)cc1 ?
D2 ag-2: -0.2; D2 PAM-1: -7.3

How did CC(C)CCC(CCN1CCOCC1)c1ccc2c(c1)OCO2 (configuration not stated) do in these assays?
D2 antag: 30.9*; D2 ag-1: -0.4; D2 ag-2: 0.1; D2 PAM-1: 2.5; D2 PAM-2: -14.0

Results for Cn1c(Cl)c(/C=N/OC(=O)c2ccc(Cl)cc2)c2ccccc21 ?
D2 antag: 56.1*; D2 ag-1: 0.6; D2 ag-2: 0.0; D2 PAM-1: -3.2; D2 PAM-2: -1.9

How did CCc1ccc(CN(C(=O)COc2c(C)cccc2C)C2CCS(=O)(=O)C2)cc1 (configuration not stated) do in these assays?
D2 antag: -3.2; D2 ag-1: 0.2; D2 ag-2: 0.0; D2 PAM-1: 2.1; D2 PAM-2: -8.9

What do the screens show for `O=C(NCc1nc2ccccc2[nH]1)C1=C[C@@H](C2CC2)C[C@@H](OCc2ccc(CO)cc2)O1`?
D2 antag: 8.2; D2 ag-1: 0.9; D2 ag-2: 1.8; D2 PAM-1: 2.4; D2 PAM-2: -40.1

Results for COc1ccc(CC2(CO)CCN(Cc3ccncc3)CC2)cc1 ?
D2 antag: 6.6; D2 ag-1: -4.8; D2 ag-2: 1.8; D2 PAM-1: -6.5; D2 PAM-2: 3.5

Results for N/C(=N\OC(=O)c1cccc(Cl)c1)c1cccnc1 ?
D2 antag: 19.4; D2 ag-1: inconclusive; D2 ag-2: 0.1; D2 PAM-1: 2.0; D2 PAM-2: 138.0*

Results for Fc1cccc2sc(Nc3nnc(-c4ccccc4)o3)nc12 ?
D2 antag: 43.1*; D2 ag-1: -5.5; D2 ag-2: 0.6; D2 PAM-1: -7.1; D2 PAM-2: -21.5

How did CC12CCC(=O)N1C(C(=O)N1CCN(c3cccc(Cl)c3)CC1)CS2 (configuration not stated) do in these assays?
D2 antag: 70.7*; D2 ag-1: 11.4; D2 ag-2: 0.9; D2 PAM-1: -19.2; D2 PAM-2: 6.4

Results for COC(=O)c1ccccc1S(=O)(=O)N1CCC(NC(=O)c2ccccc2)CC1 ?
D2 antag: -13.2; D2 ag-1: -3.2; D2 ag-2: 0.1; D2 PAM-1: 3.5; D2 PAM-2: -4.6

Screening results as filed in PubChem.
